Experimental data taken from PubChem BioAssay (NCI).
The panel holds about 83,000 compounds, 20% with a hit somewhere; the sample as a whole holds those more often.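 Each cell line was grown in a 96-well plate and treated with one concentration of compound for 48 hours. Values below 10 were considered active.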 Active and inactive are the calls of the source.

Key:
Assay in all cases: NCI-60 one-dose screen, 48 h (100 = growth as untreated, 0 = no growth, -100 = all killed)
SK-MEL-2 melanoma = settings: 10 µM unless noted
SN12C renal = settings: 10 µM unless noted
UO-31 renal = settings: 10 µM unless noted
TK-10 renal = settings: 10 µM unless noted
ACHN renal = settings: 10 µM unless noted
CAKI-1 renal = settings: 10 µM unless noted
A498 renal = settings: 10 µM unless noted
MOLT-4 leukemia = settings: 10 µM unless noted
RPMI-8226 leukemia = settings: 10 µM unless noted
OVCAR-8 ovarian = settings: 10 µM unless noted
OVCAR-5 ovarian = settings: 10 µM unless noted
OVCAR-4 ovarian = settings: 10 µM unless noted
SK-OV-3 ovarian = settings: 10 µM unless noted
IGROV1 ovarian = settings: 10 µM unless noted
OVCAR-3 ovarian = settings: 10 µM unless noted
HS 578T breast = settings: 10 µM unless noted
NCI/ADR-RES ovarian = settings: 10 µM unless noted
SR leukemia = settings: 10 µM unless noted
CCRF-CEM leukemia = settings: 10 µM

Measured: growth

CCCCN(CCCC)c1ccc(C(=O)O)cc1
inactive: SK-MEL-2 melanoma 83.5% | SN12C renal 97.9% | UO-31 renal 82.9% | TK-10 renal 86.3% | ACHN renal 105% | CAKI-1 renal 103% | A498 renal 98.2% | MOLT-4 leukemia 99% | RPMI-8226 leukemia 102% | OVCAR-8 ovarian 105% | OVCAR-5 ovarian 108% | OVCAR-4 ovarian 101% | SK-OV-3 ovarian 98.5% | IGROV1 ovarian 99.3% | OVCAR-3 ovarian 106% | HS 578T breast 109% | NCI/ADR-RES ovarian 106%

N#CCc1ncc(-c2ccc(C(F)(F)F)cc2)c(NC2CCCCCC2)n1
active: SK-MEL-2 melanoma -22.1% [100 µM] | A498 renal 1.91% [100 µM] | MOLT-4 leukemia -4.66% [100 µM] | SR leukemia -23.8% [100 µM] | RPMI-8226 leukemia -32% [100 µM] | OVCAR-3 ovarian -19% [100 µM]
inactive: SN12C renal 30.4% [100 µM] | UO-31 renal 29.8% [100 µM] | TK-10 renal 61.2% [100 µM] | ACHN renal 18.4% [100 µM] | OVCAR-8 ovarian 26% [100 µM] | OVCAR-5 ovarian 50.2% [100 µM] | OVCAR-4 ovarian 42.5% [100 µM] | SK-OV-3 ovarian 74.9% [100 µM] | IGROV1 ovarian 44.9% [100 µM] | HS 578T breast 52.7% [100 µM] | NCI/ADR-RES ovarian 28.3% [100 µM]

CCCCS(=O)(=O)c1cc(Nc2ccc(O)c3c2C(=O)c2ccccc2C3=O)ccc1C
inactive: SK-MEL-2 melanoma 92.5% | SN12C renal 71.5% | UO-31 renal 54.8% | TK-10 renal 116% | ACHN renal 92.2% | A498 renal 126% | CCRF-CEM leukemia 59.7% | SR leukemia 58.6% | RPMI-8226 leukemia 80.9% | OVCAR-8 ovarian 86.6% | OVCAR-5 ovarian 78.5% | OVCAR-4 ovarian 78.9% | SK-OV-3 ovarian 87.8% | IGROV1 ovarian 81.8% | OVCAR-3 ovarian 46.4% | NCI/ADR-RES ovarian 82.2%

CC(O)CN(CCO)CCN(CCO)CC(C)O (stereo not given)
inactive: SK-MEL-2 melanoma 114% | SN12C renal 104% | UO-31 renal 99.6% | ACHN renal 102% | CAKI-1 renal 95.1% | A498 renal 112% | MOLT-4 leukemia 100% | SR leukemia 89.2% | RPMI-8226 leukemia 102% | OVCAR-8 ovarian 106% | OVCAR-5 ovarian 99.7% | OVCAR-4 ovarian 109% | SK-OV-3 ovarian 114% | IGROV1 ovarian 115% | OVCAR-3 ovarian 112% | HS 578T breast 108% | NCI/ADR-RES ovarian 112%

CC(=O)C(CO)C(=O)Nc1ccccc1 (stereo not given)
inactive: SK-MEL-2 melanoma 90.4% | SN12C renal 101% | UO-31 renal 106% | TK-10 renal 109% | ACHN renal 93.3% | CAKI-1 renal 94.8% | CCRF-CEM leukemia 99.2% | MOLT-4 leukemia 102% | SR leukemia 94.8% | RPMI-8226 leukemia 103% | OVCAR-8 ovarian 109% | OVCAR-5 ovarian 102% | OVCAR-4 ovarian 98% | SK-OV-3 ovarian 93.8% | IGROV1 ovarian 105% | OVCAR-3 ovarian 110% | HS 578T breast 118% | NCI/ADR-RES ovarian 103%

CC(Br)c1nc2ccccc2cc1C(N)=O (stereo not given)
inactive: SK-MEL-2 melanoma 110% | SN12C renal 90.5% | UO-31 renal 92.6% | TK-10 renal 96.8% | ACHN renal 109% | A498 renal 94.7% | CCRF-CEM leukemia 84.5% | SR leukemia 74.9% | OVCAR-8 ovarian 112% | OVCAR-5 ovarian 108% | OVCAR-4 ovarian 109% | SK-OV-3 ovarian 95.3% | OVCAR-3 ovarian 105% | NCI/ADR-RES ovarian 109%

CCCCCCCCCCCCCCCCCCOP(=O)(O)O
inactive: SK-MEL-2 melanoma 124% | SN12C renal 94.1% | UO-31 renal 86.8% | TK-10 renal 107% | ACHN renal 100% | A498 renal 110% | MOLT-4 leukemia 111% | SR leukemia 103% | OVCAR-8 ovarian 97.5% | OVCAR-5 ovarian 103% | OVCAR-4 ovarian 117% | SK-OV-3 ovarian 109% | IGROV1 ovarian 110% | OVCAR-3 ovarian 113% | NCI/ADR-RES ovarian 108%

CSc1nc(N)n2nccc2n1
inactive: SK-MEL-2 melanoma 115% | SN12C renal 96.8% | UO-31 renal 65.4% | TK-10 renal 99.8% | ACHN renal 112% | CAKI-1 renal 70.6% | A498 renal 109% | SR leukemia 111% | RPMI-8226 leukemia 106% | OVCAR-8 ovarian 98.5% | OVCAR-5 ovarian 114% | OVCAR-4 ovarian 103% | SK-OV-3 ovarian 105% | IGROV1 ovarian 105% | OVCAR-3 ovarian 106% | HS 578T breast 105% | NCI/ADR-RES ovarian 105%

O=P(OCCCl)(OCCCl)C(O)c1ccccc1Cl (stereo not given)
inactive: SK-MEL-2 melanoma 112% | SN12C renal 111% | UO-31 renal 80.2% | TK-10 renal 102% | ACHN renal 98.4% | CAKI-1 renal 76.4% | A498 renal 121% | SR leukemia 89.3% | RPMI-8226 leukemia 110% | OVCAR-8 ovarian 104% | OVCAR-5 ovarian 107% | OVCAR-4 ovarian 111% | SK-OV-3 ovarian 104% | IGROV1 ovarian 98.6% | OVCAR-3 ovarian 96.8% | HS 578T breast 106% | NCI/ADR-RES ovarian 109%

CN(C)CCOC(=O)C(C)(C)C
inactive: SK-MEL-2 melanoma 103% | SN12C renal 102% | UO-31 renal 89.9% | TK-10 renal 102% | CAKI-1 renal 105% | A498 renal 103% | MOLT-4 leukemia 95.9% | SR leukemia 99.5% | RPMI-8226 leukemia 106% | OVCAR-8 ovarian 99.7% | OVCAR-5 ovarian 103% | OVCAR-4 ovarian 111% | SK-OV-3 ovarian 112% | IGROV1 ovarian 106% | OVCAR-3 ovarian 111% | HS 578T breast 105% | NCI/ADR-RES ovarian 110%

CNc1nc2ncn(C)c2c(=O)[nH]1
inactive: SK-MEL-2 melanoma 94.3% | SN12C renal 92% | UO-31 renal 83.3% | TK-10 renal 84.1% | ACHN renal 71.5% | CAKI-1 renal 84.1% | A498 renal 96.4% | MOLT-4 leukemia 94.8% | RPMI-8226 leukemia 97.4% | OVCAR-8 ovarian 104% | OVCAR-5 ovarian 86.7% | OVCAR-4 ovarian 93.8% | SK-OV-3 ovarian 104% | IGROV1 ovarian 94.2% | OVCAR-3 ovarian 113% | HS 578T breast 105% | NCI/ADR-RES ovarian 92.6%

COC(=O)c1cc(Nc2ccc(O)c3c2C(=O)c2c([N+](=O)[O-])ccc(O)c2C3=O)cc(C(=O)OC)c1
active: SR leukemia 2.02%
inactive: SK-MEL-2 melanoma 10.6% | SN12C renal 70.5% | UO-31 renal 67.1% | TK-10 renal 60.4% | ACHN renal 90.5% | A498 renal 93.8% | CCRF-CEM leukemia 23% | MOLT-4 leukemia 25.5% | RPMI-8226 leukemia 17.9% | OVCAR-8 ovarian 65.1% | OVCAR-5 ovarian 50.4% | OVCAR-4 ovarian 80.5% | SK-OV-3 ovarian 82.3% | OVCAR-3 ovarian 54.7% | NCI/ADR-RES ovarian 71.2%

CC(C)(CNC1CCCCC1)OC(=O)c1ccccc1
inactive: SK-MEL-2 melanoma 116% | SN12C renal 95.1% | UO-31 renal 77.2% | TK-10 renal 104% | CAKI-1 renal 102% | A498 renal 103% | CCRF-CEM leukemia 84.7% | MOLT-4 leukemia 93.8% | SR leukemia 106% | RPMI-8226 leukemia 106% | OVCAR-8 ovarian 101% | OVCAR-5 ovarian 114% | OVCAR-4 ovarian 110% | SK-OV-3 ovarian 106% | IGROV1 ovarian 106% | OVCAR-3 ovarian 102% | NCI/ADR-RES ovarian 103%

COc1cc2c(c3c1c(=O)c1cccc(F)c1n3C)C=CC(C)(C)O2
inactive: SK-MEL-2 melanoma 113% | SN12C renal 64.3% | ACHN renal 47.9% | A498 renal 90% | MOLT-4 leukemia 85.2% | SR leukemia 48.8% | RPMI-8226 leukemia 64.7% | OVCAR-8 ovarian 85.2% | OVCAR-5 ovarian 101% | OVCAR-4 ovarian 101% | SK-OV-3 ovarian 110% | IGROV1 ovarian 75.4% | OVCAR-3 ovarian 117% | HS 578T breast 101% | NCI/ADR-RES ovarian 83.9%
active: UO-31 renal -26.5% | CAKI-1 renal -64%

CCCCCCCCC(=O)Nc1ccc(O)cc1
inactive: SK-MEL-2 melanoma 93% | SN12C renal 94.3% | UO-31 renal 61.9% | TK-10 renal 87.1% | ACHN renal 79.2% | CAKI-1 renal 93.9% | A498 renal 102% | MOLT-4 leukemia 57.9% | RPMI-8226 leukemia 82.3% | OVCAR-8 ovarian 95% | OVCAR-5 ovarian 106% | OVCAR-4 ovarian 95.3% | SK-OV-3 ovarian 100% | IGROV1 ovarian 93.7% | OVCAR-3 ovarian 102% | HS 578T breast 103% | NCI/ADR-RES ovarian 82.9%

CCCCCCCCCCCCCCCCNC(=S)N/N=C/c1ccc(O)cc1O
inactive: SK-MEL-2 melanoma 75.4% | SN12C renal 74.2% | UO-31 renal 49.8% | TK-10 renal 57.8% | ACHN renal 77% | CAKI-1 renal 55.9% | A498 renal 91.1% | SR leukemia 41.2% | RPMI-8226 leukemia 59.7% | OVCAR-8 ovarian 56.2% | OVCAR-5 ovarian 95.3% | OVCAR-4 ovarian 66.9% | SK-OV-3 ovarian 87.7% | IGROV1 ovarian 55.2% | OVCAR-3 ovarian 73.1% | HS 578T breast 97.6% | NCI/ADR-RES ovarian 69.9%

CCOC(=O)c1csc(-c2ccc(COC(=O)c3ccccc3)o2)n1
inactive: SK-MEL-2 melanoma 107% | SN12C renal 96.1% | UO-31 renal 83.5% | TK-10 renal 107% | ACHN renal 95% | CAKI-1 renal 81.2% | A498 renal 112% | RPMI-8226 leukemia 111% | OVCAR-8 ovarian 111% | OVCAR-5 ovarian 102% | OVCAR-4 ovarian 116% | SK-OV-3 ovarian 107% | IGROV1 ovarian 103% | OVCAR-3 ovarian 116% | HS 578T breast 111% | NCI/ADR-RES ovarian 109%
active: MOLT-4 leukemia 4.16%

O=C(OCC1CC2(Cl)C(Cl)=C(Cl)C1(Cl)C2(Cl)Cl)C1C(C(=O)OCC2CC3(Cl)C(Cl)=C(Cl)C2(Cl)C3(Cl)Cl)C2(Cl)C(Cl)=C(Cl)C1(Cl)C2(Cl)Cl (stereo not given)
inactive: SK-MEL-2 melanoma 111% | SN12C renal 105% | UO-31 renal 91.8% | TK-10 renal 105% | ACHN renal 95.6% | CAKI-1 renal 90.8% | A498 renal 117% | SR leukemia 93% | RPMI-8226 leukemia 103% | OVCAR-8 ovarian 104% | OVCAR-5 ovarian 105% | OVCAR-4 ovarian 110% | SK-OV-3 ovarian 110% | IGROV1 ovarian 115% | OVCAR-3 ovarian 107% | HS 578T breast 117% | NCI/ADR-RES ovarian 106%
